Assay results published in the supplement of paper PMC10849652.
The full data set covers some 8,800 targets. This sample favours those with a hit. About 0.5% of all pairs of compound and target were hits.

Assays:
Experiment in all cases: log2 fold change, soluble protein after heating vs DMSO (PISA); higher = thermal stabilisation; K562 lysate, 10 uM; active = over 0.2 and 3.5 SD of the protein, either way, in both replicates (recomputed)
ibrutinib = compound: C=CC(=O)N1CCC[C@@H](n2nc(-c3ccc(Oc4ccccc4)cc3)c3c(N)ncnc32)C1 [ibrutinib]
Procedure, shortened: (§1)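 Soluble protein was defined as the supernatant remaining after 21,000xg for 90 min, following pooling of heated aliquots and adjustment to 0.5% NP-40 at 4°C. Before that, crude K562 extract at 1 mg/mL protein in PBS pH 7.4 with 1 mM MgCl2 was treated with 10 μM compound for 30 min and heated for 3 min across 48°C-58°C. Quantification used TMTpro 16plex LC-MS/MS with channel sums equalised, and values are log-two fold changes in thermal stability relative to solvent controls from duplicates.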

[1] = compound: CC(=O)c1cnc2ccc(-c3cc(Cl)c(O)c(Cl)c3)nc2c1N[C@H]1CC[C@H](CN(C)C)CC1
Procedure, shortened: as §1

ralimetinib = compound: CC(C)(C)Cn1c(N)nc2ccc(-c3[nH]c(C(C)(C)C)nc3-c3ccc(F)cc3)nc21 [ralimetinib]
Procedure, shortened: as §1

[2] = compound: CC(C)(O)CC(=O)NCCn1ccc2ncnc(Nc3ccc(Oc4cccc(C(F)(F)F)c4)c(Cl)c3)c21
Procedure, shortened: as §1

[3] = compound: CC(C)C1=C2N=C(C=C(N2N=C1)NCC3=CC=CC=C3)NCCCCCCN
Procedure, shortened: as §1

[4] = compound: CC1=C(C(CC(=O)N1)C2=CC=C(C=C2)C(F)(F)F)C(=O)NC3=C(C=C4C(=C3)C=NN4)F
Procedure, shortened: as §1

[5] = compound: CC1=C(C2=C(C=C1)C(=O)C3=CC=CC=C3N2CCCN)C
Procedure, shortened: as §1

[6] = compound: CC1=C(C=C(C=C1)NC(=O)C2=CC(=CC=C2)C(C)(C)C#N)NC3=CC4=C(C=C3)N=CN(C4=O)C
Procedure, shortened: as §1

[7] = compound: CC1=C(C=C(C=C1)NC(=O)C2=CC(=CC=C2)N(C)C)NC(=O)C3=CC=C(C=C3)O
Procedure, shortened: as §1

[8] = compound: CC1=CC=C(C=C1)SC2=C3C=C(SC3=CN=C2)C(=O)N
Procedure, shortened: as §1

Measured: log2 fold change

FNBP1L (UniProt Q5T0N5)
Sequence of UniProt Q5T0N5 (Q5T0N5 whole entry, looked up): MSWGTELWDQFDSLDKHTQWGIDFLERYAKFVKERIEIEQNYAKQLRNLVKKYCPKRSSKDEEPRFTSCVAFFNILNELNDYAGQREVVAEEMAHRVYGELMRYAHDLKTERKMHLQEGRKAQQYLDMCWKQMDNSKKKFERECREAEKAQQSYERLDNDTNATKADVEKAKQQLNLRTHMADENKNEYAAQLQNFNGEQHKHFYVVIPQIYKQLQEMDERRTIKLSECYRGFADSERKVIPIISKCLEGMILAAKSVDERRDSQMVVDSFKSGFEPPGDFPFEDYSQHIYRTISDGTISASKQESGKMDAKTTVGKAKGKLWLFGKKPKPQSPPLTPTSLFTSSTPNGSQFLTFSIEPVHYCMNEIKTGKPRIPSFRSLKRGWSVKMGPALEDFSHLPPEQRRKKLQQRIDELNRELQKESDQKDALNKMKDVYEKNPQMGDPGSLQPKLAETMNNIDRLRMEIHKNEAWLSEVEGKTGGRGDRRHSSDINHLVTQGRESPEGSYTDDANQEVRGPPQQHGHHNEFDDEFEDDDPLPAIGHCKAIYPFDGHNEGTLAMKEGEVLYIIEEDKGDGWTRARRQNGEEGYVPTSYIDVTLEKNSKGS
inactive: ibrutinib 0.034 | [1] -0.006 | ralimetinib 0.055 | [2] -0.082 | [3] -0.003 | [4] 0 | [5] 0.066 | [6] -0.007 | [7] 0.035 | [8] 0.034

FAM83A (UniProt Q86UY5)
Sequence of UniProt Q86UY5 (Q86UY5 whole entry, looked up): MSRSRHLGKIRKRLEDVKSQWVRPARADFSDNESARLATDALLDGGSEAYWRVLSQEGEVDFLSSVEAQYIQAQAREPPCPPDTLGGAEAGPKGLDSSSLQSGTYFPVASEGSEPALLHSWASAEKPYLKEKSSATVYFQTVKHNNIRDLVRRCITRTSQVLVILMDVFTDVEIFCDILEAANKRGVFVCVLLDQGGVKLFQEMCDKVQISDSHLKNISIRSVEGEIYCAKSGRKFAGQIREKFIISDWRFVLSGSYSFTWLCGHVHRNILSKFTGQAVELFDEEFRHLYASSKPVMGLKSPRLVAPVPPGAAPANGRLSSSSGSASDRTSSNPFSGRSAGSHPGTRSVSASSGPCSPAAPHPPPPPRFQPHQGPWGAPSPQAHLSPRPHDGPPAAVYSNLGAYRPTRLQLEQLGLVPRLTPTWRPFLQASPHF
inactive: ibrutinib 0.125 | [1] 0.006 | ralimetinib 0.008 | [2] 0.053 | [3] -0.06 | [4] 0.018 | [5] 0.023 | [6] 0.035 | [7] -0.023 | [8] 0.026

ERCC4 (UniProt Q92889)
inactive: ibrutinib -0.02 | [1] 0.027 | ralimetinib -0.028 | [2] 0.006 | [3] 0.059 | [4] -0.021 | [5] -0.029 | [6] 0.013 | [7] 0.025 | [8] -0.054

EPRS (UniProt P07814)
inactive: ibrutinib -0.018 | [1] 0.002 | ralimetinib 0.01 | [2] 0.026 | [3] 0.02 | [4] -0.014 | [5] 0.02 | [6] -0.004 | [7] 0.046 | [8] 0.019

EPB41, A0A2R8Y6D0
inactive: ibrutinib 0.04 | [1] 0.007 | ralimetinib 0.171 | [2] 0.094 | [3] -0.061 | [4] -0.012 | [5] 0 | [6] -0.065 | [7] 0.078 | [8] -0.02

FKBP8 isoform 2 (UniProt Q14318)
Sequence of UniProt Q14318 (Q14318 whole entry, looked up): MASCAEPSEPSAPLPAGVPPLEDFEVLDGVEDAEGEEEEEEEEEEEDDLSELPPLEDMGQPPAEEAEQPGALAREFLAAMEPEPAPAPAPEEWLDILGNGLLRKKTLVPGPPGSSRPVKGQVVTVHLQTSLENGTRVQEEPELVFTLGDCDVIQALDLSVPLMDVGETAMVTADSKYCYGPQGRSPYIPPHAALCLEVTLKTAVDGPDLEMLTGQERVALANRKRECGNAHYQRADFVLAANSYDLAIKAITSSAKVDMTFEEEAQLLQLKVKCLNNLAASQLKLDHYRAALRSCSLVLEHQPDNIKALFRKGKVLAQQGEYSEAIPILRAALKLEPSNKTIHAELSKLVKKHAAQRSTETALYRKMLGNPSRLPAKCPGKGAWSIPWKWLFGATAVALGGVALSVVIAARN
inactive: ibrutinib 0.022 | [1] -0.016 | ralimetinib 0.018 | [2] -0.017 | [3] 0.027 | [4] -0.041 | [5] 0.024 | [6] 0.034 | [7] 0.007 | [8] -0.053

GAPVD1 isoform 6 (UniProt Q14C86)
Sequence of UniProt Q14C86 (Q14C86 whole entry, looked up): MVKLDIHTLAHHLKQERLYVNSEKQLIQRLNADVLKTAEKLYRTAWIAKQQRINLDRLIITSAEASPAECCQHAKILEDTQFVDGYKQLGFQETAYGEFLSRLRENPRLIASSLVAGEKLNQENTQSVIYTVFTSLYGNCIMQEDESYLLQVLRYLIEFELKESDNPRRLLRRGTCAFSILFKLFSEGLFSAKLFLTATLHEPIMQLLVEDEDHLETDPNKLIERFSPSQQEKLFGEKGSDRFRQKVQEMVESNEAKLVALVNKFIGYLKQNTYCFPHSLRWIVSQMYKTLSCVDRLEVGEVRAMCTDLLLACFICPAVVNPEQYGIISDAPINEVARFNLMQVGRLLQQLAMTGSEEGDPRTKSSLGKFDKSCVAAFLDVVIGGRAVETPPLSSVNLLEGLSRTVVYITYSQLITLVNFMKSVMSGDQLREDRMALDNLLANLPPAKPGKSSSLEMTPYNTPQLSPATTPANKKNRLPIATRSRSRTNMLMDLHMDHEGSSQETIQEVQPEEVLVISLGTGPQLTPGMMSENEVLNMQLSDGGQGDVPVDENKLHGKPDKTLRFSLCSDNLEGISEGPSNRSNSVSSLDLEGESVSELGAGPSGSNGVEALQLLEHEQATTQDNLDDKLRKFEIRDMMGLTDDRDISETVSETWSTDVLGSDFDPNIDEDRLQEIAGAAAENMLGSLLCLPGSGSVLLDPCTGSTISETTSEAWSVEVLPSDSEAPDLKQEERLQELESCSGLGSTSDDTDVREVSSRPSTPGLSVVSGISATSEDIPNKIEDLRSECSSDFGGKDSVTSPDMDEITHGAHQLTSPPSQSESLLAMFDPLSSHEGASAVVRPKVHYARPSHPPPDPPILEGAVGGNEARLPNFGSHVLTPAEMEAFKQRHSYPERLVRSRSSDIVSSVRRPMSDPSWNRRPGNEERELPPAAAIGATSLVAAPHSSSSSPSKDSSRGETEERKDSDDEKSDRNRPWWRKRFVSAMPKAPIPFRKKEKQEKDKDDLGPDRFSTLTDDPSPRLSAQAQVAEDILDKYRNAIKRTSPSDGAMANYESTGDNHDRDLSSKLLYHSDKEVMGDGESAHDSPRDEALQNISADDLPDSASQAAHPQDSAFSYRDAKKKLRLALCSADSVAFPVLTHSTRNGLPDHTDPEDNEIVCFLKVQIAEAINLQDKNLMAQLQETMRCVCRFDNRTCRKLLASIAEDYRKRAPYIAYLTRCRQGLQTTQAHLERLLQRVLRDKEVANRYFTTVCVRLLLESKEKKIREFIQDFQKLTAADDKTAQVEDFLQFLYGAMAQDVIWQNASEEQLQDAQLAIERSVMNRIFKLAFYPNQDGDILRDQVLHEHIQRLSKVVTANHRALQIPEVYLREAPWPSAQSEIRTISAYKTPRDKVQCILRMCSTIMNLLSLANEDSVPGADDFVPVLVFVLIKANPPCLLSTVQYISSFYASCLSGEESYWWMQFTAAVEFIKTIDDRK
inactive: ibrutinib 0.005 | [1] 0.003 | ralimetinib 0.031 | [2] -0.004 | [3] -0.018 | [4] 0.028 | [5] 0.008 | [6] 0.003 | [7] 0.011 | [8] 0.018

EGLN1 (UniProt Q9GZT9)
Sequence of UniProt Q9GZT9 (Q9GZT9 whole entry, looked up): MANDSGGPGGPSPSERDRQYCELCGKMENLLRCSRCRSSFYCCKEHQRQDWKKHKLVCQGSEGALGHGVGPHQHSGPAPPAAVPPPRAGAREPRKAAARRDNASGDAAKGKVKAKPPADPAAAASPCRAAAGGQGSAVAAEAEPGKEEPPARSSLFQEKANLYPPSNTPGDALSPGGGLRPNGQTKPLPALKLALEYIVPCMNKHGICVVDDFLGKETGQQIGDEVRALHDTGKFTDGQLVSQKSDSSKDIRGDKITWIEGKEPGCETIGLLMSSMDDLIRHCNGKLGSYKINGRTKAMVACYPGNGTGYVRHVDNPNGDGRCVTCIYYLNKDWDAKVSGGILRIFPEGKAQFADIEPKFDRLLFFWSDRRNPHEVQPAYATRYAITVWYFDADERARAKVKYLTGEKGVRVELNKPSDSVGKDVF
inactive: ibrutinib -0.041 | [1] 0.007 | ralimetinib 0.01 | [2] 0.072 | [3] 0.029 | [4] 0.013 | [5] -0.029 | [6] 0.013 | [7] 0.029 | [8] 0.038

EIF2B4 isoform 2 (UniProt Q9UI10)
Sequence of UniProt Q9UI10 (Q9UI10 whole entry, looked up): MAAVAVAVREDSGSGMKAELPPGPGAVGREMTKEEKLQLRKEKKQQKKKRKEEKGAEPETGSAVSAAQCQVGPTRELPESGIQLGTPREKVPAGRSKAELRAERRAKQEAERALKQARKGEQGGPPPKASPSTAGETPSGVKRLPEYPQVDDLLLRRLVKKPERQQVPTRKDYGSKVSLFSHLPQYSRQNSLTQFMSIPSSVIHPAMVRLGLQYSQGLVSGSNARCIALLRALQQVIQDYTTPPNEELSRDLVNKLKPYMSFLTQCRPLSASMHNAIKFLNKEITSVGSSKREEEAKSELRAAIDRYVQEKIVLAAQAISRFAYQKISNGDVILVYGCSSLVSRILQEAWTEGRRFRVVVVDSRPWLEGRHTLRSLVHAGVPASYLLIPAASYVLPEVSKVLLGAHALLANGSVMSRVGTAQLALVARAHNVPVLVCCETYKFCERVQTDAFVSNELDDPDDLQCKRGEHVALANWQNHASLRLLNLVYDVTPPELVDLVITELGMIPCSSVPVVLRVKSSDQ
inactive: ibrutinib 0.011 | [1] 0.011 | ralimetinib 0.009 | [2] -0.005 | [3] -0.036 | [4] -0.004 | [5] -0.036 | [6] 0.001 | [7] -0.005 | [8] 0.04

EFCAB14 (UniProt O75071)
Sequence of UniProt O75071 (O75071 whole entry, looked up): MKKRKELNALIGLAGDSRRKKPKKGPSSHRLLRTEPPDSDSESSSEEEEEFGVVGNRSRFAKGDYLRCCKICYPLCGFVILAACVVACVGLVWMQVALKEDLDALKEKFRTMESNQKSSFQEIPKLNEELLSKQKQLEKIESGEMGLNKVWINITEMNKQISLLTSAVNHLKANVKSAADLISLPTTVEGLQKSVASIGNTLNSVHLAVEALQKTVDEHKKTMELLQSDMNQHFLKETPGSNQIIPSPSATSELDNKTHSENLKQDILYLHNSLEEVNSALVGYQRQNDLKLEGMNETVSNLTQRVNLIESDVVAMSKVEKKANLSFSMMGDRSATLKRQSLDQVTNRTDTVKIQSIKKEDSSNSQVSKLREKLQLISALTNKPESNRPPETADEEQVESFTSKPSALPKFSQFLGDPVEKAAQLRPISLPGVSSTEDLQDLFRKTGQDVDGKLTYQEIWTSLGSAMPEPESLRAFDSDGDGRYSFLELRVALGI
inactive: ibrutinib 0.026 | [1] 0.015 | ralimetinib 0.055 | [2] -0.075 | [3] -0.045 | [4] 0.077 | [5] 0.02 | [6] 0.011 | [7] 0.016 | [8] 0.012

EP300 (UniProt Q09472)
inactive: ibrutinib 0.084 | [1] 0.117 | ralimetinib -0.026 | [2] -0.011 | [3] -0.07 | [4] 0.423 | [5] -0.011 | [6] -0.035 | [7] -0.025 | [8] -0.008

EDARADD (UniProt Q8WWZ3)
inactive: ibrutinib 0.22 | [1] -0.019 | ralimetinib -0.003 | [2] -0.071 | [3] -0.008 | [4] -0.007 | [5] 0.062 | [6] 0.041 | [7] 0.017 | [8] -0.035

FMNL1 isoform 3 (UniProt O95466)
inactive: ibrutinib 0.043 | [1] -0.002 | ralimetinib 0.038 | [2] -0.02 | [3] 0.023 | [4] 0.099 | [5] 0.03 | [6] 0.073 | [7] 0.015 | [8] 0.001

ETFRF1 (UniProt Q6IPR1)
inactive: ibrutinib 0.062 | [1] 0.028 | ralimetinib -0.005 | [2] -0.044 | [3] -0.006 | [4] 0.049 | [5] -0.018 | [6] -0.071 | [7] 0.136 | [8] -0.02

GFPT1 (UniProt Q06210)
inactive: ibrutinib 0.014 | [1] -0.014 | ralimetinib 0.002 | [2] -0.024 | [3] 0.022 | [4] -0.015 | [5] 0.012 | [6] 0.009 | [7] 0.014 | [8] 0.01

FBXO30 (UniProt Q8TB52)
inactive: ibrutinib 0.022 | [1] -0.007 | ralimetinib 0.057 | [2] 0.046 | [3] -0.009 | [4] -0.003 | [5] 0.013 | [6] 0.016 | [7] 0.006 | [8] 0.016

FYB1 isoform 3 (UniProt O15117)
inactive: ibrutinib -0.008 | [1] -0.01 | ralimetinib -0.022 | [2] -0.008 | [3] 0.005 | [4] -0.017 | [5] -0.042 | [6] 0.059 | [7] 0.008 | [8] -0.013

EIF2B4 (UniProt Q9UI10)
inactive: ibrutinib -0.01 | [1] 0.05 | ralimetinib -0.033 | [2] -0.062 | [3] 0.013 | [4] 0.009 | [5] -0.109 | [6] -0.044 | [7] 0.005 | [8] -0.038

FKBP1A (UniProt P62942)
inactive: ibrutinib 0.083 | [1] -0.103 | ralimetinib 0.188 | [2] -0.054 | [3] 0.049 | [4] -0.022 | [5] -0.013 | [6] 0.084 | [7] 0.018 | [8] 0.187

GEMIN4 (UniProt P57678)
inactive: ibrutinib 0.003 | [1] -0.028 | ralimetinib 0.056 | [2] 0.001 | [3] 0.051 | [4] 0.007 | [5] -0.048 | [6] -0.005 | [7] 0.059 | [8] 0.011

EEF1AKMT4 (UniProt P0DPD7)
inactive: ibrutinib 0.023 | [1] -0.012 | ralimetinib -0.003 | [2] -0.053 | [3] 0.003 | [4] -0.006 | [5] -0.055 | [6] -0.029 | [7] -0.029 | [8] 0.069

FAM118B (UniProt Q9BPY3)
inactive: ibrutinib 0.066 | [1] -0.016 | ralimetinib 0.015 | [2] -0.019 | [3] 0.023 | [4] -0.01 | [5] 0.012 | [6] -0.012 | [7] 0.03 | [8] 0.008

FAU (UniProt E9PR30)
inactive: ibrutinib -0.018 | [1] 0.012 | ralimetinib -0.01 | [2] -0.018 | [3] -0.122 | [4] -0.034 | [5] -0.015 | [6] 0.029 | [7] -0.003 | [8] 0.027

FDX2 (UniProt Q6P4F2)
Sequence of UniProt Q6P4F2 (Q6P4F2 whole entry, looked up): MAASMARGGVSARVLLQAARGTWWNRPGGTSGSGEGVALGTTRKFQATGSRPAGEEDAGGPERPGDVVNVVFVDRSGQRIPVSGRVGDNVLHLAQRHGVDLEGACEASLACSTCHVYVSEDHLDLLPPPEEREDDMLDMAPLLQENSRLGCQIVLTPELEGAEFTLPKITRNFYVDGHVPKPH
inactive: ibrutinib 0.056 | [1] -0.025 | ralimetinib -0.047 | [2] -0.194 | [3] -0.039 | [4] 0.01 | [5] -0.018 | [6] 0.015 | [7] 0.05 | [8] 0.006

DYNC1I2 isoform 5 (UniProt Q13409)
inactive: ibrutinib 0.022 | [1] -0.021 | ralimetinib 0 | [2] -0.014 | [3] 0.004 | [4] 0.012 | [5] -0.007 | [6] -0.012 | [7] 0.008 | [8] -0.003

EMP3 (UniProt P54852)
Sequence of UniProt P54852 (P54852 whole entry, looked up): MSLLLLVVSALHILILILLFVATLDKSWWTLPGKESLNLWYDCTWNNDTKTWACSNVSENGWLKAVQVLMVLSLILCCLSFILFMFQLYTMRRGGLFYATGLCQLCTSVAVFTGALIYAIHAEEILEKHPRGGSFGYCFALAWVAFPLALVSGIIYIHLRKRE
inactive: ibrutinib 0.045 | [1] -0.012 | ralimetinib 0.088 | [2] -0.081 | [3] 0 | [4] 0.013 | [5] -0.003 | [6] 0.041 | [7] -0.036 | [8] -0.01

EMC7 (UniProt Q9NPA0)
Sequence of UniProt Q9NPA0 (Q9NPA0 whole entry, looked up): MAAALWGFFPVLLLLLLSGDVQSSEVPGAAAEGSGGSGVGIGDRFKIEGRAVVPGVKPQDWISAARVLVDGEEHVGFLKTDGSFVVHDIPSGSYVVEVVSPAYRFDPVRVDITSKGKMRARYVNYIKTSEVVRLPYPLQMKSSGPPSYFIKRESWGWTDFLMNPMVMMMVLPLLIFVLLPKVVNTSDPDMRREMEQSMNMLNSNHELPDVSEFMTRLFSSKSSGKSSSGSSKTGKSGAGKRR
inactive: ibrutinib -0.033 | [1] -0.001 | ralimetinib 0.008 | [2] -0.003 | [3] 0.013 | [4] -0.012 | [5] 0.024 | [6] 0.015 | [7] -0.006 | [8] -0.032
